MPTP inh: mitochondrial permeability transition pore inhibitors, primary screen, biochemical, isolated mouse mitochondria, absorbance; Ca2+ swelling absorbance, 30 min; inhibition, % at 10 µM; hit rate 1.4% among 360,000; AID 602449, 2012;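 active means inhibition of 50% or more, scaled per plate between neutral and stimulator controls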
Calb FLC: C. albicans growth inhibition with fluconazole, primary screen, CaCi-2 strain, Alamar Blue fluorescence; growth inhibition, % (no concentration beside the values); C. albicans CaCi-2 (fluconazole-resistant clinical isolate) + fluconazole, 48 h; hit rate 0.57% among 300,000;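 active means growth inhibition above about 58% in most replicates, limit read from the data, passing the limit was not always enough; inconclusive means exactly half the replicates above a set limit; inactive means most replicates below a set limit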;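 further: all wells also contain fluconazole at 8 µg/ml as a sub-toxic cotreatment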
CSC inhib: cancer stem cell viability inhibitors, primary screen, luminescence; AID 2717, 2010; cancer stem cell-like cells viability; inhibition, % at 7.5 µM; hit rate 1.1% among 300,000; in the data active means inhibition above about 75%; inconclusive means no clear call, values can overlap the other calls; tested in HMLE shEcad cells
Mdm2-MdmX inh: inhibitors of human Mdm2-MdmX association, primary screen, cell-based, luminescence, split luciferase, SaOS-2, uHTS; hit rate 3% among 330,000; SaOS-2 split-luciferase Mdm2/MdmX complementation; inhibition, % at 8 µM; Protein Mdm4 (Homo sapiens) + E3 ubiquitin-protein ligase Mdm2 (Homo sapiens), …; AID 485346, 2010;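 active means inhibition of at least 50% at 8 µM in the primary screen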
Target sequence (O15151 whole entry, looked up): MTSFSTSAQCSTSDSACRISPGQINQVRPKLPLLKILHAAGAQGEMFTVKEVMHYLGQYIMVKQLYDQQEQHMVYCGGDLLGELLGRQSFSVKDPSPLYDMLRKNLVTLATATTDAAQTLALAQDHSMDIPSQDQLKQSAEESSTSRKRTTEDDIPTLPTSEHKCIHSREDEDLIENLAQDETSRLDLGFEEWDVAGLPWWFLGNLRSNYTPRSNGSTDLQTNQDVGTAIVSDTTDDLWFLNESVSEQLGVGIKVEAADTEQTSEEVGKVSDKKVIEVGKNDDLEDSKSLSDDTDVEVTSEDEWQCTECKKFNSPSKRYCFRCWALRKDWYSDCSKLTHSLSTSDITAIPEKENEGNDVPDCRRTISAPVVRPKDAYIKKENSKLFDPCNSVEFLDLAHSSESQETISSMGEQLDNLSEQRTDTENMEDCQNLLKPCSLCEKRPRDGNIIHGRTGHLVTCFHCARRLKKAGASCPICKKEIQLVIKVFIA
Target sequence (Q00987 whole entry, looked up): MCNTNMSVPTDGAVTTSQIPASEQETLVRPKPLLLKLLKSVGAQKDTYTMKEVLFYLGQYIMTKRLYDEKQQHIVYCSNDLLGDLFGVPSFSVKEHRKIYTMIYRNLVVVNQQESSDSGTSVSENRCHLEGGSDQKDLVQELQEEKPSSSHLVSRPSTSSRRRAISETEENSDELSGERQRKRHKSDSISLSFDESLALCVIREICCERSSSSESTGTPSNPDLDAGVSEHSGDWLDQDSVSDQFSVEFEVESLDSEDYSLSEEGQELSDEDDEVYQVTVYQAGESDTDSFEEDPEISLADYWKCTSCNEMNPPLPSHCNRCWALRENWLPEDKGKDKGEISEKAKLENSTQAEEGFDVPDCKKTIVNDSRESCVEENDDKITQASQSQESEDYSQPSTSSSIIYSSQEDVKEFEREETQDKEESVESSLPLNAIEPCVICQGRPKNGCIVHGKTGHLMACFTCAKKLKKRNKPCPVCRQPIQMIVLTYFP
Beta cell apopt: inhibitors of cytokine-induced beta cell apoptosis, primary screen, luminescence; INS-1E cytokine-induced death, ATP luminescence, 48 h; percent of positive-control rescue, neutral wells zero; protection from apoptosis, % (no concentration beside the values); hit rate 0.8% among 300,000; AID 435005, 2010;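 active means Every replicate reaches about 75%, or at least half do and their mean reaches it too, limit read from the data; inconclusive means At least half of replicates reach the limit but their mean does not; inactive means Under half of replicates reach the limit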;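 further: higher means more ATP so stronger rescue from cytokine killing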
MPTP counter: fluorescence retest of MPTP screen hits in isolated mitochondria, single concentration; hit rate 78% among 5,000; shares compounds with MPTP inh; membrane potential, Rhodamine 123 fluorescence; inhibition, % at 10 µM; AID 624504, 2012; in the data active means inhibition above about 22%
MPTP abs DR: mitochondrial permeability transition pore inhibitors, dose response, biochemical, absorbance, uHTS hits; IC50, µM; shares compounds with MPTP inh; AID 651561, 2012; isolated mitochondria swelling; hit rate 58% among 780; in the data active means IC50 below about 20 µM
MPTP counter DR: fluorescent counter-screen in isolated mitochondria, dose response, counter-screen for MPTP inhibitor project, biochemical, fluorescence, uHTS hits; IC50, µM; hit rate 49% among 780; isolated mitochondria counterscreen, fluorescence read-out; shares compounds with MPTP inh; in the data active means IC50 below about 80 µM
Numbers stand for hits; – = inactive; ? = inconclusive; · = no result given. In the library only some 4.8% were active in any assay of this set; here they are far more common.

SMILES	MPTP inh	Calb FLC	CSC inhib	Mdm2-MdmX inh	Beta cell apopt	MPTP counter	others
Cc1ccc(NC(=O)NCc2cccn2C)cc1C	–	–	·	–	·	·
CC(c1ccco1)N(C(=O)c1ccccc1NS(=O)(=O)c1cccc([N+](=O)[O-])c1)c1ccccn1 (stereo not given)	51.1	–	–	–	–	78.2
C=CCn1c(Cn2c(-c3cnccn3)nc3ccccc32)nc2ccccc21	–	·	·	·	·	·
CC(C)(C=O)C1=CC(=O)c2ccccc2C1=O	99.7	·	–	·	–	–
O=C1NC(=S)SC1=Cc1ccc(Cl)cc1	94.6	·	·	·	·	78.8
c1ccc2c(CSc3ncnc4nc[nH]c34)cccc2c1	56	–	–	–	–	41
NC(=O)c1ccc(Cn2c(C(=O)c3ccc(Cl)cc3)c3ccccc3[n+]2[O-])cc1	–	·	–	–	–	·
COc1cc(NC(=O)c2csc(-c3ccncc3)n2)cc(C(=O)Nc2cccc(C(F)(F)F)c2)c1	–	–	–	–	–	·
COC(=O)[C@]12CCCCC=C1N(Cc1ccc3c(c1)OCO3)C(=O)[C@H](CC(=O)N1CCN(C(=O)c3ccco3)CC1)C2	–	·	·	·	·	·
O=C(Nc1ccc(OC(F)F)c(Cl)c1)Nc1ccc2c(c1)OCO2	92.0	–	97.5	–	–	88.2
O=c1oc2ccccc2c(Nc2ccc(Cl)cc2)c1[N+](=O)[O-]	56.5	–	–	–	–	82.5
CC(=O)c1ccc(N2CCN(C(=S)Nc3ccc(Cl)c(Cl)c3)CC2)cc1	94.1	–	–	–	·	76.9
CN(Cc1ccc(Br)cc1)CC(O)COc1cccc(Br)c1 (stereo not given)	60.2	–	–	–	–	–	MPTP abs DR=–;MPTP counter DR=43
O=S(=O)(Nc1nc2ccccc2s1)c1ccc(Cl)s1	78	–	–	–	81	80
Cc1ccc(N2CCN(C(C(=O)Nc3c(C)cccc3C)c3cccc(F)c3)CC2)cc1 (stereo not given)	–	·	·	·	·	·
O=C(Cc1ccc(Cl)cc1Cl)Nc1ccc(OC(F)F)c(Cl)c1	73.8	–	–	–	–	84.4
OCCN1CCN(CCCN2c3ccccc3CCc3ccccc32)CC1	–	·	·	·	·	·
Clc1ccc(Sc2oc(/C=N/n3cnnc3)cc2Br)cc1	–	–	–	–	–	·
O=C(N/N=C/c1ccc2c(c1)OCO2)c1cccc2ccccc12	–	–	·	–	–	·
CCc1nnc(NC(=O)CSc2nnc(C3CC3)n2C)s1	–	–	–	–	–	·
O=C(Cn1nnc(-c2cc(C(F)(F)F)cc(C(F)(F)F)c2)n1)NNC(=S)Nc1ccc(Cl)cc1	84	–	–	–	–	61
FC(F)(F)c1nc(SCc2ccc(Cl)cc2Cl)n[nH]1	63.4	–	·	–	·	90.5
CC(C)COc1ccc(C(=O)Nc2ccccc2[N+](=O)[O-])cc1	53.5	–	·	–	·	–	MPTP abs DR=–;MPTP counter DR=–
Cc1cc(C)c(NC(=O)/C(C#N)=C/c2ccc(OCc3ccc(F)cc3)cc2)c(C)c1	85	–	–	–	–	22
COc1ccccc1CNc1ncnc2sccc12	52.5	–	–	–	97.2	75.9
SMILES	MPTP inh	Calb FLC	CSC inhib	Mdm2-MdmX inh	Beta cell apopt	MPTP counter	others
N#CC(/C(=N/S(=O)(=O)c1cccs1)c1ccccc1)c1nc2ccccc2[nH]1 (stereo not given)	66.0	–	–	–	–	71.9
COC(=O)Cc1ccc(OC2(C)CCN(Cc3csc4ccccc34)C2)cc1 (stereo not given)	–	·	·	·	·	·
CN(C)c1ccc(NC(=O)Nc2cccc(Cl)c2)cc1	74	–	–	–	–	72
Cc1ccc2c(c1)c1c(n2CC(O)CNC(C)(C)C)CCCC1 (stereo not given)	70.3	·	·	·	·	–	MPTP abs DR=13.4;MPTP counter DR=–
CCCCNC(=O)C(NC(=O)c1ccc(=O)[nH]c1)C(=O)c1ccccc1 (stereo not given)	–	·	·	·	·	·
CSc1cccc(CN(C)C(=O)C2CCC(=O)N(CCCN3CCCC3=O)C2)c1 (stereo not given)	–	–	–	–	–	·
S=C(Nc1ccc(Cl)cc1)NC1CCCCC1	81.8	–	–	–	–	92.6
O=C(NNC(=O)c1ccccc1F)c1cccc(-n2cccc2)c1	–	–	–	–	–	·
N#Cc1ccc(NC(=O)N2CCC(c3nc4c(nnn4Cc4cccc(Cl)c4)c(=O)[nH]3)CC2)cc1	56	–	–	–	–	28
O=C(c1cccc(S(=O)(=O)N2CCN(c3ccccc3)CC2)c1)N1CCCC(C(F)(F)F)C1 (stereo not given)	68	–	–	–	–	71
COc1ccc(S(=O)(=O)N(C)C[C@@H]2OCc3cn(nn3)CCCC(=O)N([C@H](C)CO)C[C@H]2C)cc1	–	·	·	·	·	·
COc1ccc([C@H]2CC(=O)C[C@@H](CCn3cccn3)O2)cc1	–	·	·	·	·	·
CC(NC(=O)COC(=O)c1cc(NS(=O)(=O)c2ccc(Cl)c([N+](=O)[O-])c2)ccc1O)C1CC2CCC1C2 (stereo not given)	61	?	108	–	–	66
CCN(CC(=O)NCCN1CCOCC1)S(=O)(=O)c1ccc(F)cc1	–	–	–	–	·	·
CCN(c1ccc(OC)cc1)S(=O)(=O)c1nnc(NC(=O)c2ccccc2Cl)s1	–	–	–	–	–	·
O=[N+]([O-])c1ccc2[nH]c3c(c2c1)CCCC3	72.2	–	–	–	–	70.9
COc1ccc(C2=Nn3c(nnc3-c3ccccn3)SC2)cc1OC	–	–	–	–	–	·
S=C(Nc1ccc(Cc2ccncc2)cc1)Nc1cccc(Cl)c1	93	–	–	–	–	81
CC(C)(C)c1ccc2cc(F)cc(F)c2n1	–	·	·	·	·	·
CCCCCc1nc2sc3c(c2c(=O)n1NC(=O)c1ccc([N+](=O)[O-])cc1)CC(C)(C)OC3	90	–	·	–	–	76
COc1ccc(C(=O)CCN2CCN(c3ccccc3F)CC2)cc1	–	–	?	–	–	·
COc1ccc(-c2sc3cc(OC)c(OC)cc3c2C#CCO)cc1	–	·	·	–	·	·
CN1CCN(c2nc(-c3ccccc3)nc(-c3ccccc3)c2C#N)CC1	69	–	–	–	–	–	MPTP abs DR=17;MPTP counter DR=–
CC(OC(=O)c1ccco1)C(=O)Nc1ccc(C(F)(F)F)cc1 (stereo not given)	–	·	–	–	–	·
O=S(=O)(c1ccc(NC(=S)Nc2ccc(OC(F)F)cc2)cc1)N1CCOCC1	98	–	–	–	–	90
SMILES	MPTP inh	Calb FLC	CSC inhib	Mdm2-MdmX inh	Beta cell apopt	MPTP counter	others
COc1ccc(C(C(=O)NC2CCCC2)N(C(=O)c2snc(-c3ccc(F)cc3)c2N)c2ccc(OC)cc2)cc1 (stereo not given)	–	–	–	–	–	·
C[C@H](NC(=O)c1ccccc1)C(=O)N1CCN(Cc2ccc3c(c2)OCO3)CC1	–	·	–	–	–	·
Cc1noc(C)c1S(=O)(=O)NC(=O)C1(C)CCN1C(=O)CC(c1ccccc1)c1ccccc1 (stereo not given)	–	·	·	·	·	·
CCOC(=O)N1CCC(Nc2c(Nc3ccc(F)cc3)c(=O)c2=O)CC1	–	–	–	–	–	·
CCn1nc(C)c(CNC(=O)c2cc(COc3ccc(F)cc3Cl)on2)c1C	52.6	–	–	–	–	36.3
O=C1NC(=S)NC1=Cc1ccc(Cl)cc1Cl	–	·	·	·	·	·
O=C(O)c1ccccc1-c1c2cc(I)c(=O)c(I)c-2oc2c(I)c(O)c(I)cc12	79	·	–	–	–	–
CCN1CCN(c2cc(C)c3cc(NC(=O)c4ccncc4)ccc3n2)CC1	–	–	–	–	·	·
